# Data as given in PubChem BioAssay (Tox21).
# Records with an inconclusive call do not appear. Where a call stands in place of a potency, no number is given. The source made the active and inactive calls. Calls come from the whole dose curve.
# Test system: not listed separately
# Test: p53 small molecule agonists, cell-based qHTS assay with rat liver microsomes: qHTS cell viability counter screen (AID 1963580)
# Conditions: p53RE-bla HCT-116 + rat microsomes, ATP viability, 16 h; series mostly up to 66 µM
# In short: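 Luminescent ATP readout (CellTiter-Glo, 30 min at room temperature) reports viability of p53RE-bla HCT-116 cells after 16 h at 37 C with test compounds under metabolic activation by rat liver microsomes and NADPH at 0.5 mg/mL final each.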
# Note: nearly all actives have a fitted effect of over 45% in size.
row,Compound,Potency
1,Nc1ccccc1Nc1ccccc1,inactive
2,CC[C@H](C)C(=O)O[C@H]1C[C@H](O)C=C2C=C[C@H](C)[C@H](CC[C@@H](O)C[C@@H](O)CC(=O)O)[C@H]21,inactive
3,CC(=O)c1ccc2c(c1)Cc1ccccc1-2,inactive
4,Cn1c(=O)c2c(ncn2CC2OCCO2)n(C)c1=O,inactive
5,C=CCc1cc(S(=O)(=O)c2ccc(O)c(CC=C)c2)ccc1O,inactive
6,CCCCOc1ccc(CC(=O)NO)cc1,inactive
7,CC(C)=CC=O,inactive
8,O=C(O)c1cccnc1Nc1cccc(C(F)(F)F)c1,inactive
9,O=C1CCc2cc(OCCCCc3nnnn3C3CCCCC3)ccc2N1,inactive
10,CCC(C)(C)OC,inactive
11,CC(=O)CCC1=C(C)CCCC1(C)C,inactive
12,CCN1CCN(C(=O)N[C@@H](C(=O)N[C@@H]2C(=O)N3[C@@H]2SC(C)(C)[C@H]3C(=O)O)c2ccccc2)C(=O)C1=O,inactive
13,CCCCCC(C)O (stereo not given),inactive
14,CC(C)(C)C(O)/C=C/c1ccc2c(c1)OCO2 (stereo not given),inactive
15,CC1(C)O[C@@H]2C[C@H]3[C@@H]4C[C@H](F)C5=CC(=O)C=C[C@]5(C)[C@H]4[C@@H](O)C[C@]3(C)[C@]2(C(=O)CO)O1,inactive
16,C=C(C)C(=O)OCc1ccccc1,inactive
17,O=C(Cl)c1cccc([N+](=O)[O-])c1,inactive
18,CN1CC(=O)N2[C@H](c3ccc4c(c3)OCO4)c3[nH]c4ccccc4c3C[C@@H]2C1=O,inactive
19,CCCc1nc(C)c2c(=O)[nH]c(-c3cc(S(=O)(=O)N4CCN(CC)CC4)ccc3OCC)nn12,inactive
20,COc1ccnc(CS(=O)c2nc3ccc(OC(F)F)cc3[nH]2)c1OC (stereo not given),inactive

row,Compound,Potency
1,Cc1ccc(OC(=O)CC(C)C)cc1,inactive
2,Nc1ccn([C@@H]2O[C@H](CO)[C@@H](O)[C@@H]2O)c(=O)n1,inactive
3,CN1C(C(=O)Nc2ccccn2)=C(O)c2sccc2S1(=O)=O,inactive
4,O=C(O)CO,inactive
5,C=C(C)C(=O)OCCOCCOC(=O)C(=C)C,inactive
6,O=C(Nc1cccc(Cl)c1)OCC#CCCl,inactive
7,CCNC(=O)NCc1cccc(Cl)c1,inactive
8,O=C1CCCCCO1,inactive
9,COc1nc(C)nc(Cl)c1NC1=NCCN1,inactive
10,Cc1ccc(Cl)c(Nc2ccccc2C(=O)O)c1Cl,inactive
11,CCOC(=O)CC(=O)c1ccccc1,inactive
12,CO/N=C(/C(=O)N[C@@H]1C(=O)N2C(C(=O)[O-])=C(C[n+]3ccn4ncccc43)CS[C@H]12)c1nsc(N)n1,inactive
13,O=C1CCCCC1C1CCCCC1 (stereo not given),inactive
14,N#Cc1ccccc1O,inactive
15,O=C1NCC2(CCN(CCc3ccccc3)CC2)O1,inactive
16,CN(C)C(=O)Nc1ccccc1,inactive
17,CC(C)CO,inactive
18,CC[C@H]1OC(=O)[C@H](C)[C@@H](O[C@H]2C[C@@](C)(OC)[C@@H](O)[C@H](C)O2)[C@H](C)[C@@H](O[C@@H]2O[C@H](C)C[C@H](N(C)C)[C@H]2O)[C@](C)(O)C[C@@H](C)/C(=N\OCOCCOC)[C@H](C)[C@@H](O)[C@]1(C)O,inactive
19,Nc1ccc(Oc2ccc(N)c(N)c2)cc1,inactive
20,CC(C)COC(=O)CCCCC(=O)OCC(C)C,inactive

# Test system: not listed separately
# Test: p53 small molecule agonists, cell-based qHTS assay: qHTS cell viability counter screen (AID 1963581)
# Conditions: p53RE-bla HCT-116 viability, ATP luminescence, 16 h; series mostly up to 66 µM
# In short: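 Luminescence from CellTiter-Glo, reflecting ATP content, serves as the cytotoxicity measure; it is taken after the 2 h reporter substrate step in HCT-116 p53RE-bla cells dosed for 16 h at 37 C.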
row,Compound,Potency
1,CC[C@H](C)C(=O)O[C@H]1C[C@H](O)C=C2C=C[C@H](C)[C@H](CC[C@@H](O)C[C@@H](O)CC(=O)O)[C@H]21,inactive
2,Cn1c(=O)c2c(ncn2CC2OCCO2)n(C)c1=O,inactive
3,O=C(O)c1cccnc1Nc1cccc(C(F)(F)F)c1,inactive
4,O=C1CCc2cc(OCCCCc3nnnn3C3CCCCC3)ccc2N1,inactive
5,CCN1CCN(C(=O)N[C@@H](C(=O)N[C@@H]2C(=O)N3[C@@H]2SC(C)(C)[C@H]3C(=O)O)c2ccccc2)C(=O)C1=O,inactive
6,CC1(C)O[C@@H]2C[C@H]3[C@@H]4C[C@H](F)C5=CC(=O)C=C[C@]5(C)[C@H]4[C@@H](O)C[C@]3(C)[C@]2(C(=O)CO)O1,inactive
7,COc1ccnc(CS(=O)c2nc3ccc(OC(F)F)cc3[nH]2)c1OC (stereo not given),inactive
8,Nc1ccn([C@@H]2O[C@H](CO)[C@@H](O)[C@@H]2O)c(=O)n1,inactive
9,CN1C(C(=O)Nc2ccccn2)=C(O)c2sccc2S1(=O)=O,inactive
10,O=C(O)CO,inactive
11,COc1nc(C)nc(Cl)c1NC1=NCCN1,inactive
12,Cc1ccc(Cl)c(Nc2ccccc2C(=O)O)c1Cl,inactive
13,CC(C)CO,inactive
14,CC[C@H]1OC(=O)[C@H](C)[C@@H](O[C@H]2C[C@@](C)(OC)[C@@H](O)[C@H](C)O2)[C@H](C)[C@@H](O[C@@H]2O[C@H](C)C[C@H](N(C)C)[C@H]2O)[C@](C)(O)C[C@@H](C)/C(=N\OCOCCOC)[C@H](C)[C@@H](O)[C@]1(C)O,inactive

# Biological target: 5-hydroxytryptamine receptor 2A (Homo sapiens) (UniProt P28223)
# Test: 5-hydroxytryptamine receptor 2A (HTR2A) small molecule antagonists, cell-based qHTS assay (AID 1963586)
# Conditions: HTR2A-CHO cells, DOI-induced calcium flux, fluorescence; series mostly up to 61.5 µM
# In short: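 CHO cells stably expressing human HTR2A were plated for 18 h at 37 C, then loaded with calcium dye for 1 h. Compounds were preincubated 5 min at room temperature before DOI (4 nM solution) was added. Kinetic fluorescence was read for 3 min.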
# Chain of 5-hydroxytryptamine receptor 2A (Homo sapiens) (P28223 whole entry, looked up): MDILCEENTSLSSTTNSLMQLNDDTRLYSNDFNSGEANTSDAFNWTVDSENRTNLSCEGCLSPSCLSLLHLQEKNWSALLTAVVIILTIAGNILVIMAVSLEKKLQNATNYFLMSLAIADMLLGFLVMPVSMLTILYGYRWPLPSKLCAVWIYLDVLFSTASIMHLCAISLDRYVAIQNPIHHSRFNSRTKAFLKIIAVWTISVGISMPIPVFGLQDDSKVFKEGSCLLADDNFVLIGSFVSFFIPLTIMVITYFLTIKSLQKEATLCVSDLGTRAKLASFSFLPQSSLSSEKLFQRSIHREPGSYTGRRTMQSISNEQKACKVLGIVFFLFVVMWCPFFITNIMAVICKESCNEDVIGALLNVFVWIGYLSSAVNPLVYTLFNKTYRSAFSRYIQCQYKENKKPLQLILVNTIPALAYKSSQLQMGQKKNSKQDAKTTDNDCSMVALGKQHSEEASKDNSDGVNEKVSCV
row,Compound,Potency
1,Nc1ccccc1Nc1ccccc1,inactive
2,CC(=O)c1ccc2c(c1)Cc1ccccc1-2,inactive
3,C=CCc1cc(S(=O)(=O)c2ccc(O)c(CC=C)c2)ccc1O,inactive
4,CCCCOc1ccc(CC(=O)NO)cc1,inactive
5,CC(C)=CC=O,inactive
6,CCC(C)(C)OC,inactive
7,CC(=O)CCC1=C(C)CCCC1(C)C,inactive
8,CCCCCC(C)O (stereo not given),inactive
9,CC(C)(C)C(O)/C=C/c1ccc2c(c1)OCO2 (stereo not given),inactive
10,C=C(C)C(=O)OCc1ccccc1,inactive
11,O=C(Cl)c1cccc([N+](=O)[O-])c1,inactive
12,CN1CC(=O)N2[C@H](c3ccc4c(c3)OCO4)c3[nH]c4ccccc4c3C[C@@H]2C1=O,inactive
13,CCCc1nc(C)c2c(=O)[nH]c(-c3cc(S(=O)(=O)N4CCN(CC)CC4)ccc3OCC)nn12,inactive
14,Cc1ccc(OC(=O)CC(C)C)cc1,inactive
15,C=C(C)C(=O)OCCOCCOC(=O)C(=C)C,inactive
16,O=C(Nc1cccc(Cl)c1)OCC#CCCl,inactive
17,CCNC(=O)NCc1cccc(Cl)c1,inactive
18,O=C1CCCCCO1,inactive
19,CCOC(=O)CC(=O)c1ccccc1,inactive
20,CO/N=C(/C(=O)N[C@@H]1C(=O)N2C(C(=O)[O-])=C(C[n+]3ccn4ncccc43)CS[C@H]12)c1nsc(N)n1,inactive
21,O=C1CCCCC1C1CCCCC1 (stereo not given),inactive
22,N#Cc1ccccc1O,inactive
23,O=C1NCC2(CCN(CCc3ccccc3)CC2)O1,inactive
24,CN(C)C(=O)Nc1ccccc1,inactive
25,Nc1ccc(Oc2ccc(N)c(N)c2)cc1,inactive
26,CC(C)COC(=O)CCCCC(=O)OCC(C)C,inactive
